# Reference: ChEMBL document CHEMBL4513216, “Probing the Open Global Health Chemical Diversity Library for Multistage-Active Starting Points for Next-Generation Antimalarials” (ACS Infect Dis, 2020)
# In all, about 69,000 compounds went through this assay and about 8,600 (12%) showed an effect of 50% or more. For the sample, strong results were picked, then their nearest neighbours and some compounds at random.
# System: Plasmodium berghei
# Test: Screen against P. berghei liver stage (PbLuc), transformed with Luciferase, at 10uM
# Assay type: functional, HepG2
# Conditions: tested at 10 uM
row,SMILES,INHIBITION [%]
1,COCC1CN(C(=O)c2ccnnc2)Cc2ncnn2C1 (centres undefined),-41.6
2,Cc1nn(C(C)C)c(C)c1NC(=O)c1cccnc1,7.18
3,Cc1ccc(C(=O)Nc2cc(C(N)=O)ccc2CN(C)C)cc1Cl,16.4
4,Cc1ccc2c(c1)C1(CCN(C(N)=O)CC1)CN2CC1CC1,44.8
5,COCCNC(=O)C[C@@H]1COC[C@H]2CN(CC3CCOCC3)C[C@@H]12,36.7
6,CCc1cnc(N2CCC3(CCN(Cc4cccc(C)c4)C3=O)C2)nc1 (centres undefined),60.5
7,Cc1ccoc1C(=O)N1CCc2ncnc(-c3cnn(C)c3)c2CC1,-49.8
8,COCCN1CCN(Cc2nc(-c3ccoc3)no2)CC1,31.1
9,CCN(CC)C(=O)N1CCN(C2=NCC(C)S2)CC1 (centres undefined),65.7
10,COCC(=O)N1CCC(c2nc3ccc(-c4ccccc4)cn3n2)CC1,-28.2
11,CCC(Nc1nccc(C2CCCC2)n1)c1ccccn1 (centres undefined),22.5
12,CC(C)NC(=O)c1ccc2c(c1)nc1n2CCN(Cc2ccco2)C1,-11.4
13,O=C1CC[C@H]2[C@H](CCN2S(=O)(=O)C2CC2)N1CCN1CCCC1,85.6
14,CN(CC(=O)N1CCCC1c1ccccn1)Cc1ccccc1 (centres undefined),26.6
15,CCC1=N[C@@]2(CC[C@@H]3CN(CC(=O)N(C)C)C[C@@H]32)C(=O)N1CC(C)C,29
16,O=C(NCc1nncn1C1CCCCC1)C1CNCCO1 (centres undefined),33.4
17,O=C(c1ccc(F)cc1)N1CCN2C[C@H](OCc3ccccn3)C[C@H]2C1,-1.71
18,CC(C)Nc1ncnc2c1CCN(C(=O)Cc1ccccn1)CC2,8.69
19,CNC(=O)COC(=O)c1cccc(-n2ccc(C(F)(F)F)n2)c1,40.6
20,O=C(NCC1CC2(CO1)CN(c1nncs1)C2)C1CCC1 (centres undefined),1.36

row,SMILES,INHIBITION [%]
1,c1cncc(O[C@H]2COCCN(CC3CC3)C2)c1,12.4
2,CCc1c(C(=O)N2CCN(C)[C@@H]3CS(=O)(=O)C[C@@H]32)[nH]c2ccccc12,60.1
3,Cc1nccn1CCC1CCN(c2ccncn2)CC1,35.8
4,C[C@@H]1CN(CC(C)(C)N2CCCCC2)CC[C@@]1(O)C1CC1,71.3
5,c1cnc(NCc2cncc3c2CCN(Cc2ccoc2)C3)nc1,19.4
6,Cc1cc(NC(=O)C(C)NCCn2cccn2)no1 (centres undefined),58.9
7,c1cc(CN2CC[C@@H]3[C@@H](CO[C@H]3CN3CCOCC3)C2)cs1,-20.1
8,O=C(c1ccno1)N1CCC2(CC1)C(=O)N(CC1CC1)c1ccccc12,25.7
9,CC(C)c1ncncc1C(=O)NCCN1CCCC1,29
10,c1ccc(-c2nc(CCNCc3cccnc3)co2)cc1,45.3
11,CCOC(=O)N1CCC(NC(=O)Nc2cccnc2OCC)CC1,-35.7
12,CN(Cc1cccc2cccnc12)C1CCS(=O)(=O)C1 (centres undefined),36
13,CN1CCC(c2n[nH]c3ncccc23)C1 (centres undefined),-10.5
14,CSc1cccc(CN(C)C(=O)Nc2nc(C)n(C)n2)c1,71.8
15,CN(C)c1ccc(NC(=O)NCc2ccccn2)cn1,13.9
16,CC(C)C(=O)Nc1ncn(Cc2cccc(Br)c2)n1,53.3
17,CCOC(=O)[C@H]1[C@@H](O)C(=O)N(C)C12CCN(C(=O)OC)CC2,29.8
18,Cc1ccc(C)c(OCC(O)CN(C)CC(=O)Nc2cc(C)on2)c1 (centres undefined),84.3
19,Cc1cnn(CC2CCCN2C(=O)CCCc2nc(C)no2)c1 (centres undefined),-45.8
20,CCc1nc(C2CCCN2C(=O)CCn2cncn2)no1 (centres undefined),30.8

row,SMILES,INHIBITION [%]
1,N#CCCN(Cc1cccnc1)C(=O)c1ccc(-n2cnnn2)cc1,18.6
2,Cc1nn(C)cc1C(=O)N1CCCn2nc(CN3CC[C@H](F)C3)cc2C1,38.5
3,COc1ncccc1NC(=O)N(Cc1ccc(C(N)=O)cc1)C1CC1,-35.7
4,COCCSCC(=O)NCc1ccnc(N(C)C)c1,46.4
5,C[C@@H]1CN(S(=O)(=O)N2CCOCC2)C[C@@]1(O)C1CC1,38.75
6,CC(C)(C(=O)O)S(=O)(=O)c1ccc(Br)cc1,4.82
7,Cc1cc(C)c(C(=O)NCCNc2ncnc3ccccc23)c(=O)[nH]1,-21.6
8,CS(=O)(=O)N1CC(c2n[nH]c3ncccc23)C1,70.1
9,Cc1ccc(C(=O)N2CCc3c(CNc4ncccn4)cncc3C2)o1,-66.6
10,Cc1c(NC(=O)N(C)CCn2cnnc2)cccc1OC1CCCC1,13.3
11,CCCNCc1ccc(OCc2ccc3c(c2)OCCO3)cc1,25.1
12,CN(C)C(=O)CCNC(=O)Nc1cccc(Cl)c1-n1cccn1,-10.3
13,CCn1ncc2c1C(COCC1CC1)N(Cc1nccs1)CC2 (centres undefined),13.7
14,CC(C)n1cnnc1CN(C)C(=O)c1cccnc1O,18.6
15,Cc1ccsc1CNC(=O)c1ccc(N2CCOC2=O)cc1,56.8
16,CCc1nc2c(NCC3COc4cc(OC)ccc4C3)ncnc2o1 (centres undefined),67.7
17,CC1CCN(C(=O)c2sccc2-n2cnnn2)CC1,20.3
18,O=C(NCc1cccs1)[C@]12COC[C@H]1CN(c1ncccn1)C2,2.41
19,Brc1cnc(NCc2ccccc2N2CCOCC2)nc1,-31.7
